Experimental findings from PubChem BioAssay (EPA / NIEHS) are described below.

Assay [1] concerns the target human Peroxisome Proliferator-activated Receptor alpha (PPARa), PPARA (gene 5465) (UniProt Q07869). In words: ATG_PPARa_TRANS: Attagene TRANS-FACTORIAL HepG2 Assay for human Peroxisome Proliferator-activated Receptor alpha (PPARa) (AID 2283001).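 As to AC50: potency for gain of reporter signal over DMSO so agonist or activator.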 The method in brief: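 HepG2, transient MRTU transfection, 24 h treatment. RT-PCR → FAM labelling → capillary electrophoresis. Fit vs DMSO, positive direction.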

Read-out in assay [2]: Intercellular Adhesion Molecule 1 (ICAM1), ICAM1 (gene 3383)
Description: BSK_3C_ICAM1: BioMAP Diversity Plus: 3C Assay for Intercellular Adhesion Molecule 1 (ICAM1) Biomarker Activity (AID 2283003; active = hit-call score of the fitted dose curve at least 0.9, where 1 is the maximum; inactive = score below 0.9). The conditions noted are these: primary human endothelial cells (HUVEC); actives raise or lower the signal. The method in brief:
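Chemicals are dosed onto primary human umbilical vein endothelium (3C system). After 24 h, ICAM-1 is measured by ELISA, and responses are fitted bidirectionally relative to DMSO.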

Assay [3] is described as follows: BSK_3C_Proliferation: Cell Proliferation Assessment in the BioMAP Diversity Plus: 3C Assay (AID 2283006; active = hit-call score of the fitted dose curve at least 0.9, where 1 is the maximum; inactive = score below 0.9;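 as to AC50: potency may reflect either rise or fall in cell number versus DMSO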). The conditions noted are these: primary human endothelial cells (HUVEC). In outline:
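Cells (human umbilical vein endothelial, sub-confluent) receive test chemical; after 48 h they are fixed in 10% trichloroacetic acid, stained with 0.1% SRB and read at 560 nm. Activity is referenced to DMSO, fitting increases and decreases.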

The target of assay [4] is Peroxisome proliferator-activated receptor gamma (Homo sapiens) (UniProt P37231). Description: ATG_PPARg_TRANS: Attagene TRANS-FACTORIAL HepG2 Assay for human Peroxisome Proliferator-activated Receptor-gamma (PPARg) (AID 2283007). The method in brief: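 Twenty-four hours after chemical dosing of transiently transfected HepG2 cells, isolated RNA was converted to cDNA, reporter sequences amplified and 6-FAM-labelled, then HpaI-digested and analysed by capillary electrophoresis. Signal increase against DMSO was fitted.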
Peroxisome proliferator-activated receptor gamma (Homo sapiens), sequence (P37231 whole entry, looked up): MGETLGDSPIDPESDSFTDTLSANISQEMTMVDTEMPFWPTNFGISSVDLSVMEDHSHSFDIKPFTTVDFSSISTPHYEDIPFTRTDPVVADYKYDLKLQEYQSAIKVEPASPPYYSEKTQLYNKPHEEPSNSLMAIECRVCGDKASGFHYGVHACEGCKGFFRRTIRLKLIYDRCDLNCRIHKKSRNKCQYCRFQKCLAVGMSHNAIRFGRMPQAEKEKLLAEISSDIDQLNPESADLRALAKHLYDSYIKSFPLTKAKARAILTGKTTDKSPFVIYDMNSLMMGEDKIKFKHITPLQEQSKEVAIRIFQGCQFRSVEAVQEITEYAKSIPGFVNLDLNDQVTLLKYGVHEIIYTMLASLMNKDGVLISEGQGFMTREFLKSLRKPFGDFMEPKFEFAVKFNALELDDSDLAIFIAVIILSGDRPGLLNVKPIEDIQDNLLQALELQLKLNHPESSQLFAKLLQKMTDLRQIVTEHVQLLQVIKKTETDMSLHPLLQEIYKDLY

Assay [5] addresses Nuclear receptor subfamily 1 group I member 2 (Homo sapiens) (UniProt O75469). Description: ATG_PXR_TRANS: Attagene TRANS-FACTORIAL HepG2 Assay for human Pregnane X Receptor (PXR) (AID 2283008). The method in brief:
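Trans-factorial format: exogenous NR-Gal4 fusion activity, not endogenous factor, in transfected human HepG2 liver cells. After 24 h dosing, RNA isolated, reverse-transcribed, amplified and resolved by capillary electrophoresis; induction scored versus DMSO.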

For assay [6], the target named is human Peroxisome Proliferator-activated Receptor delta (PPARd), PPARD (gene 5467) (UniProt Q03181). In words: ATG_PPARd_TRANS: Attagene TRANS-FACTORIAL HepG2 Assay for human Peroxisome Proliferator-activated Receptor delta (PPARd) (AID 2283002). The method in brief:
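Read-out: reporter mRNA induction, quantified by fluorescent RT-PCR products resolved by capillary electrophoresis. Human HepG2 liver cells carried transiently transfected Gal4-UAS reporter constructs with chimeric NR-Gal4 fusions. Cells were dosed for 24 h; DMSO served as baseline.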

Assay [7] addresses human Retinoic Acid Receptor beta (RARb), RARB (gene 5915) (UniProt P10826). In words: ATG_RARb_TRANS: Attagene TRANS-FACTORIAL HepG2 Assay for human Retinoic Acid Receptor beta (AID 2283004). The method in brief:
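Fluorescent capillary-electrophoresis detection of GAL4-UAS reporter mRNA defines the endpoint, with induction over DMSO-treated wells scored as activity. Transiently transfected human hepatoma HepG2 cells expressing exogenous NR–Gal4 proteins are exposed to test chemicals for 24 h.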

Assay [8] concerns the target Retinoic acid receptor alpha (Homo sapiens) (UniProt P10276). Description: ATG_RARa_TRANS: Attagene TRANS-FACTORIAL HepG2 Assay for human Retinoic Acid Receptor alpha (RARa) (AID 2283005). The method in brief:
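HepG2 transiently transfected with multiplex GAL4-UAS reporter units including a human RARa–GAL4 chimera; 24 h compound exposure. Reporter mRNA quantified by RT-PCR, 6-FAM labeling and capillary electrophoresis; gain of signal versus DMSO.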

In assay [9] the target is human Retinoic Acid Receptor gamma (RARg), RARG (gene 5916) (UniProt P13631). Description: ATG_RARg_TRANS: Attagene TRANS-FACTORIAL HepG2 Assay for human Retinoic Acid Receptor gamma (RARg) (AID 2283009). The method in brief:
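TRANS format measured activity of exogenous NR-GAL4 fusion (RARg) in transfected HepG2 liver cells after 24 h dosing. Induced reporter RNA was detected by RT-PCR/capillary electrophoresis fluorescence, analysed in the positive direction against DMSO.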

For assay [10], the target named is human RAR-related Orphan Receptor beta (RORb), RORB (gene 6096) (UniProt Q92753). Description: ATG_RORb_TRANS: Attagene TRANS-FACTORIAL HepG2 Assay for human RAR-related Orphan Receptor beta (RORb) (AID 2283010). The method in brief: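 Transfect HepG2 with multiple GAL4-UAS reporter transcription units; dose chemicals for 24 h; isolate RNA, reverse-transcribe and PCR-amplify reporter sequences; label, digest and resolve fragments by capillary electrophoresis; fit increases relative to DMSO.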
human RAR-related Orphan Receptor beta (RORb), RORB (gene 6096), sequence (Q92753 whole entry, looked up, the tested form may be a part): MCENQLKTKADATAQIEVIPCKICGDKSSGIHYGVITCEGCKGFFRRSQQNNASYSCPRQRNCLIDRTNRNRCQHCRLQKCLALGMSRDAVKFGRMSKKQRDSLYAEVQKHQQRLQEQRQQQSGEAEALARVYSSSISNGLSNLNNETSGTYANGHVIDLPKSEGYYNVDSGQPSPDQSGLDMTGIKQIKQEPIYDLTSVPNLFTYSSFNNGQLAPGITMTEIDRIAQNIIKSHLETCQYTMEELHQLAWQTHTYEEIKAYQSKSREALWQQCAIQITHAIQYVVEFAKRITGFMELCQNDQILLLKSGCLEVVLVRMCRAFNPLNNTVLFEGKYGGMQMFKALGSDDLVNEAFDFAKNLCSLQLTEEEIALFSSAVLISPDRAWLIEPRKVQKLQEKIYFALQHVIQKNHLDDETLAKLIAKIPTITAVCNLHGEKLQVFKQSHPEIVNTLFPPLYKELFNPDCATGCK

Inconclusive results are not listed. A structure can be active in one record and inactive in another. Calls of active or inactive are those of the source. The calls were made as follows, unless noted: active = hit-call score of the fitted dose curve at least 0.9, where 1 is the maximum; inconclusive = response in the unintended direction; inactive = score below 0.9.

Nuclear receptor subfamily 1 group I member 2 (Homo sapiens), sequence (O75469 whole entry, looked up, the tested form may be a part): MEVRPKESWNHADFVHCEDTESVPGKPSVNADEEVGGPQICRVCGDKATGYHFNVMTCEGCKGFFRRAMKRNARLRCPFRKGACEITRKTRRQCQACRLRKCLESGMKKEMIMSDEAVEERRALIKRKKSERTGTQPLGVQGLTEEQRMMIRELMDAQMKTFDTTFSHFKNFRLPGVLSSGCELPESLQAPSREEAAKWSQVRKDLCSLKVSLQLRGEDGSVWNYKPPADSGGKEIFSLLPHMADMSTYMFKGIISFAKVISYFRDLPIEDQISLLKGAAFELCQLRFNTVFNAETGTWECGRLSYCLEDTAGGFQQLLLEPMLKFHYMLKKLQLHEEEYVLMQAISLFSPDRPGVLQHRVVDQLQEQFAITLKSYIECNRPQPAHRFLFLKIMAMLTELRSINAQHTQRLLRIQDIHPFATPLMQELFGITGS
human Peroxisome Proliferator-activated Receptor delta (PPARd), PPARD (gene 5467), sequence (Q03181 whole entry, looked up, the tested form may be a part): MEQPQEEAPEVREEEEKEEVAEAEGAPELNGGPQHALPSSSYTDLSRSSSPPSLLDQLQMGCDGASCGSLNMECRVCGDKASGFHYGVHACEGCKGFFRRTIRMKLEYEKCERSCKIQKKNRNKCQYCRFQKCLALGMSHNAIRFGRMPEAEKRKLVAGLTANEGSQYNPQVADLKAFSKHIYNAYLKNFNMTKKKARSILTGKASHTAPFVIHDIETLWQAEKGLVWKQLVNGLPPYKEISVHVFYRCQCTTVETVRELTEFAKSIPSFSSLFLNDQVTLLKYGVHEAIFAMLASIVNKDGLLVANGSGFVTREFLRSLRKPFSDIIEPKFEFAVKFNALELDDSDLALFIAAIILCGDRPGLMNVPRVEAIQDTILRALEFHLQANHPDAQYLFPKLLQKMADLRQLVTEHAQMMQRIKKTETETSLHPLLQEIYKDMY
human Retinoic Acid Receptor gamma (RARg), RARG (gene 5916), sequence (P13631 whole entry, looked up, the tested form may be a part): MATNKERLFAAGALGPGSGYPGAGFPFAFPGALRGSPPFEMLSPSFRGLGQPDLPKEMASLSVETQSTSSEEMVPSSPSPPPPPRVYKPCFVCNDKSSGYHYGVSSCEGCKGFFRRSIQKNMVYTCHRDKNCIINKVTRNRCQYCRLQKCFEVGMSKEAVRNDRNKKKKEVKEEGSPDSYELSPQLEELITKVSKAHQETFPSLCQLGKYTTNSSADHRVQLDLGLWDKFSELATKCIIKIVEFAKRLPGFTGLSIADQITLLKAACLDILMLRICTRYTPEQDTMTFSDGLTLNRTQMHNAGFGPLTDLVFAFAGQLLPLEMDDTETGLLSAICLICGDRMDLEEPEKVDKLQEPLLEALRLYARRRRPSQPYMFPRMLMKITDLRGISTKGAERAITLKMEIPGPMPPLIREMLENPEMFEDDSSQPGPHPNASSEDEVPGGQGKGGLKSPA
human Retinoic Acid Receptor beta (RARb), RARB (gene 5915), sequence (P10826 whole entry, looked up, the tested form may be a part): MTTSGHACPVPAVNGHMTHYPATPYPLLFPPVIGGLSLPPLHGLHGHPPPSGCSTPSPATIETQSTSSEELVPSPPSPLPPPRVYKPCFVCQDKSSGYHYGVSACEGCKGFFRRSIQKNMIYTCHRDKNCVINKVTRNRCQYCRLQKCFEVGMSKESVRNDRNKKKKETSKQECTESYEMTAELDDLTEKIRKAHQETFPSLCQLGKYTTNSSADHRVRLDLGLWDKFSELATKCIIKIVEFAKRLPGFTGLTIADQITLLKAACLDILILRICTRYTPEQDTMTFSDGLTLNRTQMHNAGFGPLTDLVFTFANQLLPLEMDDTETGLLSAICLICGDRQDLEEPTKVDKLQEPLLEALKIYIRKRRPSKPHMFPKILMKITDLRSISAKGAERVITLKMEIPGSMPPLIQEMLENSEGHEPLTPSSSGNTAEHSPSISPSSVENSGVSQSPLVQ
Retinoic acid receptor alpha (Homo sapiens), sequence (P10276 whole entry, looked up, the tested form may be a part): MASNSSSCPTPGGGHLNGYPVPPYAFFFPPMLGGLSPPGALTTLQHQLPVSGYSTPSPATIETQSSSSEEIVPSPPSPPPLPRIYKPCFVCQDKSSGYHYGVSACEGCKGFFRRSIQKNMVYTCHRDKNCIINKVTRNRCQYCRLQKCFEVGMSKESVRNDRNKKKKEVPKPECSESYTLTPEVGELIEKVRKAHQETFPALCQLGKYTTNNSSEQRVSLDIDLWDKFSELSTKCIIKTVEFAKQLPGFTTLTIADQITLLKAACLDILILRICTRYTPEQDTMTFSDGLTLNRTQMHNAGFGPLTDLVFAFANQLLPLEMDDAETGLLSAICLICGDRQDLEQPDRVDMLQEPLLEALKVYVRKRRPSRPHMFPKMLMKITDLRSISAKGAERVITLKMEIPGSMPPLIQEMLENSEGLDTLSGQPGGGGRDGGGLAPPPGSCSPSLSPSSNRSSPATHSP
human Peroxisome Proliferator-activated Receptor alpha (PPARa), PPARA (gene 5465), sequence (Q07869 whole entry, looked up): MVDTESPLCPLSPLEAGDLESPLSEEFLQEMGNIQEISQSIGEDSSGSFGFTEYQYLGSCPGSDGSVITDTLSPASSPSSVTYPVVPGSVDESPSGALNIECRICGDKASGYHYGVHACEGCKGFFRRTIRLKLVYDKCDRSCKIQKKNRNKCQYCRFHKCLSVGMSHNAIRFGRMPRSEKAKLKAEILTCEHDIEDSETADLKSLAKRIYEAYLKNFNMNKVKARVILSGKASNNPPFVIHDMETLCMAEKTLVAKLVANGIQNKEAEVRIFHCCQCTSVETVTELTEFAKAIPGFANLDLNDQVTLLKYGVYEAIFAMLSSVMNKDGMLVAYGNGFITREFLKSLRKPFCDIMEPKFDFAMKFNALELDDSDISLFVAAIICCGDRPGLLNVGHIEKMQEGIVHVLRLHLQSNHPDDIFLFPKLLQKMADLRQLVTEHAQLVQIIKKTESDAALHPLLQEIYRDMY

With `CCC1(c2ccccc2)C(=O)N=C(O)NC1=O` (stereo unspecified), the outcome in assay [1], in [2], in assay [3], in [4] and in assay [5] was inactive.

As to `O=C(O)C(F)(F)C(F)(F)C(=O)O`, the result in [1], in [6], in assay [2], in assay [7], in [8] and in assay [3] was inactive. Further, the compound was called inactive in assay [4], in assay [5], in assay [9] and in assay [10].

On to `ClC(Cl)(Cl)c1ccccc1`, for which the result in [1], in assay [2] and in assay [3] was inactive.

With `CC(C)CBr`, the compound was called inactive in [1], in [6], in assay [7], in assay [9] and in assay [10].

As to `CCCCOCC1CO1` (stereo unspecified), the result in assay [1], in [6], in [4] and in assay [5] was inactive.

Regarding `CCCCCCCc1ccc(O)cc1`, the result in assay [1], in assay [6], in assay [7], in assay [8], in assay [5] and in [9] was inactive. Further, the outcome in assay [10] was inactive. The AC50 in [2] is 37.3 µM (active); in assay [3], 14.3 µM (active); in assay [5], 11.1 µM (active).

Take `Nc1cc2c3c(c1)C(c1ccccc1)=N[C@@H](NC(=O)c1cccnc1)C(=O)N3CC2`: the compound was called inactive in [1], in [6], in [2], in [3] and in [10]. Besides, the AC50 was 48.4 µM (active) in assay [4] and 11.2 µM (active) in assay [5].

Regarding `Cc1ccc2c(c1N)C(=O)c1ccccc1C2=O`, the result in assay [1], in assay [2], in assay [3] and in [4] was inactive. In addition, in assay [5], the AC50 is 2.89 µM (active).

`c1ccc2c(c1)Nc1ccccc1S2`: the outcome in [1] and in [2] was inactive. In addition, the half-maximal activity concentration (AC50) is 21.6 µM (active) in assay [3], 26.7 µM (active) in assay [4] and 11.1 µM (active) in assay [5].

`O=C(O)C(F)(OC(F)(F)C(F)(F)C(F)(F)F)C(F)(F)F` (stereo unspecified): the results for the AC50 in assay [1] and in [3] were 16.9 µM (active) and 0.22 µM (active), respectively. Moreover, the compound was classed as inactive in [1], in [2], in assay [7], in assay [8], in [3] and in assay [5]. In addition, the result in [9] and in assay [10] was inactive.

`O=S(=O)(F)C(F)(F)C(F)(F)C(F)(F)C(F)(F)C(F)(F)C(F)(F)C(F)(F)C(F)(F)F`: the compound was called inactive in assay [1], in [2], in assay [8], in assay [3], in assay [5] and in [9]. The result in [10] was inactive.
